The list is not random: actives were taken first. Their share in the collection is about 1.1%.
CaV13 ICDI inh = Disruptors of the CACNA1D IQ motif to Ca2+-dependent inactivation inhibitor domain association, primary screening, Förster resonance energy transfer in intact living … | inhibition, % at 12.3 µM | AID 743397 | HEK cells, CFP/YFP FRET ICDI-IQ, plate reader, 10 min; percent FRET-ratio fall versus neutral wells | actives 0.098% (n = 340,000);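 active = mean replicate inhibition of at least 30% and at least 1% of replicates passing that level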;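 note: 0% = median of the neutral control wells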
ABCB6 inh MLPCN = human ABCB6 transporter inhibition. K562-ABCB6 porphyrin accumulation, flow cytometry, 1 h; hits give low values. fluorescence ratio to DMSO, % at 10 µM. actives 0.19% (n = 360,000);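 active = fluorescence ratio to DMSO below 75%, the collection mean minus 3 SD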;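 note: signal is porphyrin accumulated inside mitochondria; 100% equals median channel fluorescence of DMSO control wells; lower ratio means ABCB6 inhibition with less porphyrin fluorescence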
Target sequence (Q9NP58 whole entry, looked up): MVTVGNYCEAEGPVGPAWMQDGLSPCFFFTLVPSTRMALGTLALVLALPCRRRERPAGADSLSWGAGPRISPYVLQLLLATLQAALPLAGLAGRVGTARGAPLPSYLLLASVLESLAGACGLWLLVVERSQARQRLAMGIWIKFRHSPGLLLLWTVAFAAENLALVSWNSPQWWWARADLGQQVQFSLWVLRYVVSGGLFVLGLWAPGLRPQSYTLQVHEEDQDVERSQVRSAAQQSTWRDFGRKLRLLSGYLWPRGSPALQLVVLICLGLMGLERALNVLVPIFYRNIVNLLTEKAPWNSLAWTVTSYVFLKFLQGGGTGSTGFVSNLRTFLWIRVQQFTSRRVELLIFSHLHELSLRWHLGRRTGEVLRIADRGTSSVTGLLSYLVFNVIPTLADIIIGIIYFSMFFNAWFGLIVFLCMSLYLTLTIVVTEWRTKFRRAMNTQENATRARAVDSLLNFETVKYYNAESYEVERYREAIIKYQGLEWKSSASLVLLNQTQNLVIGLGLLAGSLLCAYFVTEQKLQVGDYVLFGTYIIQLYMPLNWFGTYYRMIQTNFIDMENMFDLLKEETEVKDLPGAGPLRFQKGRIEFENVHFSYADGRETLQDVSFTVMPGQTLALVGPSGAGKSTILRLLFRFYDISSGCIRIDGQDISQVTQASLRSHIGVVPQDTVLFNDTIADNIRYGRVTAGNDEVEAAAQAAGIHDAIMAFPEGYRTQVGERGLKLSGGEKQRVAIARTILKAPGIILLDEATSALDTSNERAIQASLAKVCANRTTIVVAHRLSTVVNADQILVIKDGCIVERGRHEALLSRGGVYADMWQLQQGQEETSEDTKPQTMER
VLA-4 inh = inhibition in a human VLA-4 binding assay; actives 0.2% (n = 330,000); inhibition, % (about 7 µM as worked out from the volumes in the protocol); VLA-4 expressing cells, ligand binding flow cytometry; AID 2557; in the data active = inhibition above about 50%
Granule exo inh = lytic granule exocytosis inhibition. AID 651702. actives 0.66% (n = 360,000). inhibition, % at 10 µM. TALL-104 LAMP-1 surface exposure, flow cytometry; cells stimulated with thapsigargin and PMA;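 active = inhibition above about 55%, limit read from the data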
ABCB6 inh CP1 = blocks the human ABCB6 transporter; ratio response (% of DMSO), % at 10 µM; 700 tested, under 10 active; shares compounds with ABCB6 inh MLPCN; AID 602430; K562-ABCB6 porphyrin accumulation, flow cytometry, 1 h; hits give low values;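 active = repeat-averaged ratio response below 75% of DMSO, the collection mean minus 3 SD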;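 note: median porphyrin fluorescence at 575 nm with 488 nm excitation from mitochondria; lower ratio means less porphyrin signal so ABCB6 inhibition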
Exocytosis CP01 = blocks lytic granule exocytosis. shares compounds with Granule exo inh. TALL-104 cells, LAMP-1 externalization, flow cytometry; stimulated with PMA plus thapsigargin. inhibition, % at 10 µM. AID 651954. actives 11% (n = 1,500); in the data active = inhibition above about 60%;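 note: 0% = stimulated vehicle wells and 100% = unstimulated wells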
Numbers without * were called inactive; i = inactive; . = no result given.

SMILES | CaV13 ICDI inh | ABCB6 inh MLPCN | VLA-4 inh | Granule exo inh | ABCB6 inh CP1 | others
CS(=O)(=O)c1nc(-c2ccc(F)cc2)cc(C(F)(F)F)n1 | -27 | 97 | . | 86* | . | Exocytosis CP01=18
CN(C(=O)C1CCCC1)C1CCS(=O)(=O)C1 (stereo not given) | -5 | 71* | 4 | 0 | 99
O=C(Nc1ccc(NC(=O)C2CC2)nc1)c1cccnc1 | 0 | 68* | 2 | 0 | 102
COc1ccccc1C1CCN(Cc2cccc3ccccc23)CC1 | -20 | 68* | -1 | 60* | 99 | Exocytosis CP01=-3
COc1ccc(C(=O)CN(CCC(=O)O)S(=O)(=O)c2ccc([N+](=O)[O-])cc2)cc1 | -4 | 94 | -2 | -3 | .
CCOc1ccc(NS(=O)(=O)c2c(C)nc3sccn3c2=O)cc1 | -5 | 93 | -3 | 0 | .
CC(C)c1ccc(CC(=O)N2CCC2(C)C(=O)NS(=O)(=O)c2cccc(OC(F)F)c2)cc1 (stereo not given) | -6 | 95 | . | 11 | 97
O=C(COc1ccccc1Br)NCc1ccccn1 | -8 | 102 | -2 | -4 | .
Cc1cccc(Cc2c(C)nc3c(C(=O)NCc4ccco4)cnn3c2C)c1 | -4 | 88 | -5 | 37 | 101
CC1(C(=O)NS(=O)(=O)c2ccc(C#N)cc2)CCN1C(=O)Cc1cccc2ccccc12 (stereo not given) | -9 | 65* | . | -4 | 99
O=C(CCN1CCOCC1)c1ccc2c(c1)OCCO2 | -5 | 102 | -1 | 85* | . | Exocytosis CP01=-8
O=C(Nc1ccc(F)c(Cl)c1)C1Cc2c(-c3cccc(F)c3)ccnc2O1 (stereo not given) | -10 | 72* | . | -3 | 101
CC(=O)c1cccc(-c2ccnc3c2CC(C(=O)Nc2ccc(F)c(Cl)c2)O3)c1 (stereo not given) | -4 | 94 | . | 13 | 100
CCOc1ccc2c(S(=O)(=O)O)cccc2c1[N+](=O)[O-] | -10 | 94 | . | 6 | .
CC(C)(C)c1ccc(C(=O)NCC(=O)N2CCCCCC2)cc1 | -4 | 97 | -8 | 3 | .
CC1(C(=O)NS(=O)(=O)c2ccc(C#N)cc2)CCN1C(=O)Cc1ccc(-c2ccccc2)cc1 (stereo not given) | -7 | 95 | . | -2 | 98
O=C(CSC1CCc2ccccc21)NNC(=O)Nc1ccc(Cl)cc1 (stereo not given) | -12 | . | . | . | .
CCN1C(=O)c2cccc3c(S(=O)(=O)N4CCCC4C(=O)O)ccc1c23 (stereo not given) | -6 | 93 | -2 | 60* | . | Exocytosis CP01=-13
c1ccc(COc2ccc(-c3cc4nc(NCCCn5ccnc5)ccn4n3)cc2)cc1 | -4 | 98 | . | 72* | . | Exocytosis CP01=99*
COC(=O)c1cccnc1-n1c(=O)c2cccnc2n(Cc2ccc(Cl)cc2)c1=O | -8 | 91 | 2 | -1 | .
CC(C)CC(=O)OCC(=O)Nc1ccccc1Sc1ccccc1 | -2 | 74* | -1 | 1 | 99
Cc1ccc([C@H]2C(C(=O)O)=C[C@@H](CC3CCCC3)N2S(=O)(=O)c2ccc(C)cc2)cc1 | -8 | 99 | 48 | -3 | .
CCOC(=O)Cc1nnc(NC(=O)C(CC)Sc2nnc3c4ccccc4n(C)c3n2)s1 (stereo not given) | -8 | 74* | 9 | -1 | 100
Cc1ccc(C(Nc2ccccc2)c2ccc3ccc(C)nc3c2O)c(C)c1 (stereo not given) | -10 | . | . | . | .
CNC(=S)N/N=C/c1c(C)c(C(=O)c2ccc(F)cc2)n2ccccc12 | -23 | 97 | 8 | -33 | .
CCOC(=O)N1CCC(N2Cc3cccc(C(=O)NCc4ccccn4)c3C2=O)CC1 | -7 | 73* | 3 | -6 | 99
O=C(CCc1nnc2ccc(N3CCC4(CC3)OCCO4)nn12)N1CCCCC1 | -5 | 97 | -2 | 3 | 96
CCCS(=O)(=O)NC(=O)C1(C)CCN(C(=O)c2ccc(C(F)(F)F)cc2)C1 (stereo not given) | -11 | 70* | . | 7 | 101
COCCCn1c(=N)c(C(N)=S)cc2c(=O)n3cccc(C)c3nc21 | 14 | 110 | 5 | 11 | .
